Screening data from PubChem BioAssay.
BLM inh – qHTS Assay for Inhibitors of Bloom's syndrome helicase (BLM); RecQ-like DNA helicase BLM (Homo sapiens), P54132; recombinant BLM DNA unwinding, fluorescence dequenching; Potency, µM (top dose mostly 56.1 µM), for inactives: top-dose activity change, negative = inhibition, hits mostly inhibitors; 350,000 compounds, 0.2% hits; AID 2528, 2010;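 further: plate controls were vehicle for no effect and no enzyme for full effect; nearly all actives have a fitted effect of over 35% in size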
PGK inhibitor – qHTS Assay to Find Inhibitors of Phosphoglycerate Kinase | Phosphoglycerate kinase, glycosomal (Trypanosoma brucei brucei), P07378 | PGK/GAPDH coupled, Kinase-Glo luminescence, 60 min | Potency, µM (titrated, usually from 57.5 µM), without a hit: at the top dose activity change, negative = inhibition, most hits filed as inhibitors | 380,000 compounds, 0.043% hits; further: nearly all actives have a fitted effect of over 60% in size
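Luminescent ATP detection (Kinase-Glo Plus) follows a 60-minute room-temperature incubation, with wells lacking PGK as controls. Buffer: 100 mM TEA (pH 7.6), 5 mM MgCl2, 0.01% Tween-20. Coupling enzyme GAPDH (100 nM final) supplies unstable 1,3-BPG in-well.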
RECQ1 inh-1 – qHTS Assay for Inhibitors of RecQ-Like Dna Helicase 1 (RECQ1); AID 2549, 2010; 240,000 compounds, 0.54% hits; RECQ1 DNA unwinding, red fluorescence kinetic read; ATP-dependent DNA helicase Q1 (Homo sapiens), P46063; Potency, µM (top dose mostly 57.3 µM), for the others: at the highest dose activity, negative = inhibition, hits mostly inhibitors;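 further: plate controls were vehicle for no effect and no enzyme for full effect; nearly all actives have a fitted effect of over 30% in size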
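50 nM RECQ1T1 preincubated 15 min with compound in Tris pH 8.0 buffer with MgCl2, DTT, Tween-20 and 2.5 ug/ml poly(dI-dC); started with 200 nM TAMRA/BHQ-2 forked duplex and 2 mM ATP. Unwinding read as fluorescence (525/598 nm), two reads 2 h apart.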
TDP1 block – qHTS Assay for Inhibitors of Tyrosyl-DNA Phosphodiesterase (TDP1). Tyrosyl-DNA phosphodiesterase 1 (Homo sapiens), Q9NUW8. recombinant TDP1, AlphaScreen DNA substrate cleavage. Potency, µM (titrated, usually from 130 µM), inactives show at the top dose activity change, negative = inhibition, most hits filed as inhibitors. 350,000 compounds, 0.28% hits. AID 485290, 2010; further: nearly all actives have a fitted effect of over 40% in size
Target sequence (Q9NUW8 whole entry, looked up): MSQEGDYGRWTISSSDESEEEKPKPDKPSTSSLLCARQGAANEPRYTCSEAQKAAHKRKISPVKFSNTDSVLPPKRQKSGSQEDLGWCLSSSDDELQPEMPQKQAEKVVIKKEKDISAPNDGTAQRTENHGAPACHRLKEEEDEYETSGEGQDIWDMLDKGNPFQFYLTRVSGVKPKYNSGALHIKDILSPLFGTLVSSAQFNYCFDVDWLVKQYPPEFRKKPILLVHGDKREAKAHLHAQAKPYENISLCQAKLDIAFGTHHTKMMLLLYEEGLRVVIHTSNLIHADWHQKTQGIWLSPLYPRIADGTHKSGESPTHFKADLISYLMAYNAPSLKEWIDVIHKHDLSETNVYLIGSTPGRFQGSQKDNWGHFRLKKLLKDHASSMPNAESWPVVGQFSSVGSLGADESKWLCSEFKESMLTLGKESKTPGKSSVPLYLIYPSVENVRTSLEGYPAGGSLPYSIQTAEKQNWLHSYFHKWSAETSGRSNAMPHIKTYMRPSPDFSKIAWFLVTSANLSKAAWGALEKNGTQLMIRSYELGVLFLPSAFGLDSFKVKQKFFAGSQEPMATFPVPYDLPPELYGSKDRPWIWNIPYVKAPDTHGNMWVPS
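E. coli-derived human Tdp1, 1 nM final. Cpd preinc 15 min RT; substrate 15 nM final, 5 min RT; AS bead mix 10 ug/ml final, 10 min RT. Signal loss = tyrosine-FITC cleavage. No-enzyme wells = max signal.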
APE1 inh – qHTS Assay for Inhibitors of the Human Apurinic/apyrimidinic Endonuclease 1 (APE1). 350,000 compounds, 0.35% hits. DNA repair nuclease/redox regulator APEX1 (Homo sapiens), P27695. recombinant APE1, TAMRA/BHQ-2 abasic DNA cleavage fluorescence. Potency, µM (series often up to 65.8 µM), for the others: at the highest dose activity change, negative = inhibition, hits mostly inhibitors. AID 2517, 2012;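 further: plate controls were vehicle for no effect and reference inhibitor for full effect; nearly all actives have a fitted effect of over 55% in size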
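Enzyme (0.75 nM final) and test compound are incubated 15 min at room temperature before adding 50 nM quenched THF abasic-site duplex. Cleavage dequenches TAMRA, followed at 525/598 nm over three reads one minute apart.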
GLS inhibitor – qHTS for Inhibitors of Glutaminase (GLS); 410,000 compounds, 0.21% hits; Potency, µM (top dose mostly 45.5 µM), inactives show top-dose activity change, negative = inhibition, most hits filed as inhibitors; Glutaminase kidney isoform, mitochondrial (Homo sapiens), O94925; GLS enzymatic activity, qHTS titration
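Enzyme dispensed in phosphate buffer (45 mM, pH 8.2, 0.02% Tween-20), compounds pinned in, then 1 mM L-glutamine solution and the glutamate oxidase–HRP–Amplex Red mix added; fluorescence read immediately and again after 30 min at room temperature.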
RECQ1 conf – Confirmation qHTS Assay for Inhibitors of RecQ-Like Dna Helicase 1 (RECQ1); shares compounds with RECQ1 inh-1; RECQ1 helicase DNA unwinding, fluorescence; Potency, µM (highest dose often 229 µM), inactives show at the top dose activity change, negative = inhibition, usual class: inhibitors; 610 compounds, 28% hits; further: nearly all actives have a fitted effect of over 45% in size
ADP FP counter – Counterscreen for RECQ1 Inhibitors: ADP Fluorescence Polarization Displacement Assay; ADP fluorescence polarization displacement counterscreen; 530 compounds, 27% hits; shares compounds with RECQ1 inh-1; Potency, µM (doses to about 228 µM), inactives show at the top dose activity change, negative = inhibition, actives largely listed as inhibitors; further: nearly all actives have a fitted effect of over 45% in size
RECQ1 inh-2 – Confirmation qHTS Assay for Inhibitors of RecQ-Like Dna Helicase 1 (RECQ1) - Round 2 Cherry Picks. shares compounds with RECQ1 inh-1. recombinant RECQ1 DNA unwinding, red fluorescence. Potency, µM (series often up to 119 µM), inactives show at the top dose activity, negative = inhibition, hits mostly inhibitors. 1,100 compounds, 15% hits. AID 504841, 2011; further: nearly all actives have a fitted effect of over 50% in size
* = called active by the depositor; i = inactive; ? = inconclusive; . = no result given; [ ] = another dose, or the depositor's remark. Shown are actives, neighbours in structure and some others; about 0.85% of the full set was active somewhere. The call rests on the fitted dose curve; in most records, active means well fitted curve in the direction sought with a large enough effect; inconclusive means small, poorly fitted or top-dose-only effect, or another doubt; inactive means no such curve, though single readings can be large; an effect the other way counts as inactive or inconclusive. Unless noted, on the % scale 0 is the no-effect control and ±100 the full control effect; potency means the concentration at half of the fitted maximal effect.

SMILES	BLM inh	PGK inhibitor	RECQ1 inh-1	TDP1 block	APE1 inh	GLS inhibitor	RECQ1 inh-2	others
Cc1cc(=O)oc2c(CN3CCC(C)CC3)c(O)c(Cl)cc12	-17%	-10%	28µM*	?	?	-13%	?
C[C@H]1O[C@@H](n2cnc3c(N)ncnc32)C[C@@H]1OP(=O)(O)OP(=O)(O)OP(=O)(O)O	2%	.	-9%	9%	-3%	.	.
CCOc1ccc(C(=O)Nc2cccc(-c3cc4ccccc4oc3=O)c2)cc1[N+](=O)[O-]	-10%	3%	25µM*	2%	-11%	7%	?
CCOC(=O)C(=Cc1ccc(N(C)C)cc1)C(=O)c1ccccc1	.	.	.	.	.	34%	.
CC(C)(C)[C@H]1COC(=O)[C@H](NC(=O)OCC2c3ccccc3-c3ccccc32)C/C=C\C[C@@H](CC(=O)N[C@H](CO)Cc2ccccc2)C(=O)N1	.	-7%	.	-7%	-16%	1%	.
CS(=O)(=O)N1CCC2(CCCN(c3cccc(-c4ccccc4)c3)C2)CC1	-4%	.	28µM*	.	8%	.	?
Cc1cccc(CNc2cc(-c3ccoc3)ncn2)c1	-13%	.	?	-7%[56.1 µM]	-3%	.	-11%
Cc1sc(NC(=O)c2ccco2)c(C(c2cccnc2)N2CCN(c3ccc(F)cc3)CC2)c1C (configuration not stated)	-12%	-2%	40µM*	9%	3%	2%	?
CCn1c(SCC(=O)NCc2ccco2)nc2ccccc2c1=O	3%	-4%	?	4%	4%	-2%	-11%
Oc1ccc(Br)cc1C1C=C(c2ccc3c(c2)OCO3)NC(c2ccc(Br)cc2)N1 (configuration not stated)	.	.	.	3%	.	.	.
C=C1c2cccc(O)c2C(O)=C2C(=O)[C@]3(O)C(O)=C(C(N)=O)C(=O)[C@@H](N(C)C)[C@@H]3[C@@H](O)[C@H]12	-11%	-4%	7.9µM*	.	2.5µM*	?	-7%	RECQ1 conf=?;ADP FP counter=7.1µM*
C/C(=C(/CCOC(=O)c1ccccc1)SS/C(CCOC(=O)c1ccccc1)=C(\C)N(C=O)Cc1cnc(C)nc1N)N(C=O)Cc1cnc(C)nc1N	.	.	.	.	.	3%	.
O=C(CN1CCN(c2ccc(O)cc2)CC1)Nc1ccc2c(c1)OCCO2	-3%	-1%	?	1%	?	-20%	-11%
COc1ccc(-n2c(C)cc(C=O)c2C)cc1Cl	-5%	-8%	-11%	-1%	1%	-4%	.
O=S(=O)(O)OCC1OC(OC2(COS(=O)(=O)O)OC(COS(=O)(=O)O)C(OS(=O)(=O)O)C2OS(=O)(=O)O)C(OS(=O)(=O)O)C(OS(=O)(=O)O)C1OS(=O)(=O)O (configuration not stated)	.	.	.	.	.	-9%	.
c1coc(-c2nn3c(-c4ccco4)nnc3s2)c1	-12%	-16%	?	.	?	-12%	?
